What all share (assay): yeast three-hybrid, YBZ-1, SC-Leu-His + 0.5 mM 3-AT, 4 days
What all share (details): tags: N-Gal4 AD-HA kept; label: inside an RPR1-promoter hybrid RNA with tandem MS2 sites; ssRNA

Experiment [1] has as its target T1, PUM1 PUF domain R6-SWE (Homo sapiens, UniProt Q14671 828-1176, N1043S;Y1044W;Q1047E).
T1 sequence: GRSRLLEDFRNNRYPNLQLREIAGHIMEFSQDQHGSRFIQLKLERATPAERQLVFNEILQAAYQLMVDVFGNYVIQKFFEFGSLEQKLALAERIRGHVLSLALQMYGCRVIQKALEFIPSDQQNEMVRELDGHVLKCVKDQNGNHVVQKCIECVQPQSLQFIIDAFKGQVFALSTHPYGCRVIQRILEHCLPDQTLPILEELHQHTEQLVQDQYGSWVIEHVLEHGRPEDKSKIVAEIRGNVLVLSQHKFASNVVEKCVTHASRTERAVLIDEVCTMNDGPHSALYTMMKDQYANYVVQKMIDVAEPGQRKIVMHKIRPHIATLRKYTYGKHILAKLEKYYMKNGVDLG
The method, boiled down:
(§1)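 The interaction score is the log change in variant frequency from input to selection. Scores were computed in log2 with a pseudocount of 1 for absent variants, using Illumina sequencing of PCR-amplified repeat regions. The input came from four days on SC-Leu and the selection from four days on SC-Leu-His + 0.5 mM 3-AT. The cells were strain YBZ-1 (LexA–MS2 coat fusion, HIS3 reporter) co-expressing Pumilio-1 PUF domain libraries and matching RNA elements from a centromeric plasmid.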

Experiment [2] concerns the target PUM1 PUF domain R5-PRL (Homo sapiens, UniProt Q14671 828-1176, C1007P;Q1011L). In a few lines:
as §1

For experiment [3], the target named is T2, PUM1 PUF domain R6-RFI (Homo sapiens, UniProt Q14671 828-1176, N1043R;Y1044F;Q1047I).
T2 sequence: T1 sequence with S216R, W217F, E220I
The method, boiled down: as §1

The target in experiment [4] is PUM1 PUF domain R5-RNC (Homo sapiens, UniProt Q14671 828-1176, C1007R;R1008N;Q1011C). In a few lines: as §1
Experiment [5] has as its target T3, PUM1 PUF domain R6-GYM (Homo sapiens, UniProt Q14671 828-1176, N1043G;Q1047M).
T3 sequence: T1 sequence with S216G, W217Y, E220M
The method, boiled down: as §1

The target in experiment [6] is PUM1 PUF domain R4-AFP (Homo sapiens, UniProt Q14671 828-1176, N971A;H972F;Q975P). The method, boiled down:
as §1

In experiment [7] the target is T4, PUM1 PUF domain R6-FRL (Homo sapiens, UniProt Q14671 828-1176, N1043F;Y1044R;Q1047L).
T4 sequence: T1 sequence with S216F, W217R, E220L
In a few lines: as §1

Experiment [8] deals with PUM1 PUF domain R5-KQT (Homo sapiens, UniProt Q14671 828-1176, C1007K;R1008Q;Q1011T). In a few lines:
as §1

Experiment [9] has as its target PUM1 PUF domain R2-CYP (Homo sapiens, UniProt Q14671 828-1176, N899C;Q903P). In a few lines:
as §1

Experiment [10] deals with PUM1 PUF domain R2-RRS (Homo sapiens, UniProt Q14671 828-1176, N899R;Y900R;Q903S). In a few lines:
as §1

For experiment [11], the target named is PUM1 PUF domain R4-VNA (Homo sapiens, UniProt Q14671 828-1176, N971V;H972N;Q975A). The method, boiled down: as §1
In experiment [12] the target is PUM1 PUF domain R1-SRR (Homo sapiens, UniProt Q14671 828-1176, Q867R). The method, boiled down: as §1
The target of experiment [13] is PUM1 PUF domain R1-GVR (Homo sapiens, UniProt Q14671 828-1176, S863G;R864V;Q867R). The method, boiled down: as §1
In experiment [14] the target is PUM1 PUF domain R7-GTS (Homo sapiens, UniProt Q14671 828-1176, S1079G;N1080T;E1083S). In a few lines: as §1
Experiment [15] addresses PUM1 PUF domain R7-KGG (Homo sapiens, UniProt Q14671 828-1176, S1079K;N1080G;E1083G). In a few lines: as §1

Numbering of substitutions follows the chain as printed.

Sequence of PUM1 PUF domain R4-AFP (Q14671 828-1176 N971A/H972F/Q975P): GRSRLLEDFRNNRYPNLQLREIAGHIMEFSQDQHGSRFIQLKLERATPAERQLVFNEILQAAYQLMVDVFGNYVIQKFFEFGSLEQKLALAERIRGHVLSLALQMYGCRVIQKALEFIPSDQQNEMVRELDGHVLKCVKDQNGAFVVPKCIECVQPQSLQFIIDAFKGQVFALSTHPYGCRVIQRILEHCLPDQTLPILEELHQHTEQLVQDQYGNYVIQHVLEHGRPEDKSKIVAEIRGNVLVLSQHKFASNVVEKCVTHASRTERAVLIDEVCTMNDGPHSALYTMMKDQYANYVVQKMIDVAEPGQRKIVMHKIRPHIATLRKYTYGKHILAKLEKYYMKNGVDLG
Sequence of PUM1 PUF domain R5-KQT (Q14671 828-1176 C1007K/R1008Q/Q1011T): as the sequence (Q14671 828-1176 N971A/H972F/Q975P) above, with A144N, F145H, P148Q, C180K, R181Q, Q184T counted along it

“GGCUAGAACUAGUGGAUCCCCCGGCGCCCGGCGGCUCGAGCCCGGGUAAGUGAAAAUAGUCUGCAUGCCGCCGGGCGCCAUGCCUGCAGGUCGACUCUAGAAAACAUG”: the binding signal in experiment [1] is 4.09 log2 enrichment (interaction score).
In the case of “GGCUAGAACUAGUGGAUCCCCCGGCGCCCGGCGGCUCGAGCCCGGGUAAGUGUAAAUAGUCUGCAUGCCGCCGGGCGCCAUGCCUGCAGGUCGACUCUAGAAAACAUG”, the binding signal was 3.53 log2 enrichment (interaction score) in experiment [2]; 2.68 log2 enrichment (interaction score) in experiment [3]; 1.15 log2 enrichment (interaction score) in [4]; 3.33 log2 enrichment (interaction score) in [5]; 3.88 log2 enrichment (interaction score) in [6]; 2.93 log2 enrichment (interaction score) in experiment [7]. Further, the binding signal in [8] is 2.17 log2 enrichment (interaction score).
With “GGCUAGAACUAGUGGAUCCCCCGGCGCCCGGCGGCUCGAGCCCGGGUAAGUGUAAAGAGUCUGCAUGCCGCCGGGCGCCAUGCCUGCAGGUCGACUCUAGAAAACAUG”, the binding signal in experiment [9] is 2.3 log2 enrichment (interaction score); in experiment [10], 2.87 log2 enrichment (interaction score).
“GGCUAGAACUAGUGGAUCCCCCGGCGCCCGGCGGCUCGAGCCCGGGUAAGUGUAAAAAGUCUGCAUGCCGCCGGGCGCCAUGCCUGCAGGUCGACUCUAGAAAACAUG”: the binding signal was 5.81 log2 enrichment (interaction score) in [9] and 1.22 log2 enrichment (interaction score) in [10].
Regarding “GGCUAGAACUAGUGGAUCCCCCGGCGCCCGGCGGCUCGAGCCCGGGUAAGUGUAUAUAGUCUGCAUGCCGCCGGGCGCCAUGCCUGCAGGUCGACUCUAGAAAACAUG”, the results for the binding signal in experiment [6] and in experiment [11] were 5 log2 enrichment (interaction score) and 3.11 log2 enrichment (interaction score), respectively.
For “GGCUAGAACUAGUGGAUCCCCCGGCGCCCGGCGGCUCGAGCCCGGGUAAGUGUAAAUUGUCUGCAUGCCGCCGGGCGCCAUGCCUGCAGGUCGACUCUAGAAAACAUG”, the binding signal is 1.58 log2 enrichment (interaction score) in [12] and 2.24 log2 enrichment (interaction score) in [13].
As to “GGCUAGAACUAGUGGAUCCCCCGGCGCCCGGCGGCUCGAGCCCGGGUAAGUUUAAAUAGUCUGCAUGCCGCCGGGCGCCAUGCCUGCAGGUCGACUCUAGAAAACAUG”, the binding signal in [14] was 2.61 log2 enrichment (interaction score); in [15], 2.69 log2 enrichment (interaction score).

The values are drawn from PMC8384837, “Expanding the binding specificity for RNA recognition by a PUF domain”.
